We go through 18 sequences from publication PMC11006913.

Changes are numbered by the printed parent chain.

What all share (experiment): PBM; 200 nM protein, PBS
Common to all, as to settings: dsDNA, one strand shown

The target of test [1] is T1, NKX2-4 (Homo sapiens, UniProt Q9H2Z4 175-261, P217L).
T1 sequence: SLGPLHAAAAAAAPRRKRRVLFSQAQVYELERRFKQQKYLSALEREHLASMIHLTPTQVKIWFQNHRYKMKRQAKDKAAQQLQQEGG

The target in test [2] is T2, NKX2-4 (Homo sapiens, UniProt Q9H2Z4 175-261, T231S).
T2 sequence: T1 sequence with L43P, T57S

For test [3], the target named is T3, NKX2-4 (Homo sapiens, UniProt Q9H2Z4 175-261).
T3 sequence: T1 sequence with L43P

Test [4] addresses T4, NKX2-4 (Homo sapiens, UniProt Q9H2Z4 175-261, R246Q).
T4 sequence: T1 sequence with L43P, R72Q

For the sequence ACGGCGAC, the binding signal in the test with NKX2-4 [1] is 9.81 upbm affinity estimate (log intensity, higher = more binding, comparable within an allelic series); in the test with NKX2-4 [2], 9.82 upbm affinity estimate (log intensity, higher = more binding, comparable within an allelic series); with NKX2-4 [3] it was 9.78 upbm affinity estimate (log intensity, higher = more binding, comparable within an allelic series); with NKX2-4 [4] it was 9.81 upbm affinity estimate (log intensity, higher = more binding, comparable within an allelic series).
For CCGCTACC, the binding signal with NKX2-4 [1] was 9.71 upbm affinity estimate (log intensity, higher = more binding, comparable within an allelic series); with NKX2-4 [2], 9.7 upbm affinity estimate (log intensity, higher = more binding, comparable within an allelic series); with NKX2-4 [3] it was 9.66 upbm affinity estimate (log intensity, higher = more binding, comparable within an allelic series); in the test with NKX2-4 [4] it was 9.79 upbm affinity estimate (log intensity, higher = more binding, comparable within an allelic series).
Regarding ATCGTGCC, the binding signal with NKX2-4 [1] is 9.86 upbm affinity estimate (log intensity, higher = more binding, comparable within an allelic series); with NKX2-4 [2] it was 9.92 upbm affinity estimate (log intensity, higher = more binding, comparable within an allelic series); in the test with NKX2-4 [3], 9.97 upbm affinity estimate (log intensity, higher = more binding, comparable within an allelic series); with NKX2-4 [4], 9.95 upbm affinity estimate (log intensity, higher = more binding, comparable within an allelic series).
As for GGCAGTCA, the binding signal with NKX2-4 [1] is 10.1 upbm affinity estimate (log intensity, higher = more binding, comparable within an allelic series); with NKX2-4 [2] it was 10 upbm affinity estimate (log intensity, higher = more binding, comparable within an allelic series); with NKX2-4 [3] it was 9.98 upbm affinity estimate (log intensity, higher = more binding, comparable within an allelic series); with NKX2-4 [4] it was 10.1 upbm affinity estimate (log intensity, higher = more binding, comparable within an allelic series).
For the sequence AAGAGGGG, the binding signal with NKX2-4 [1] is 11.9 upbm affinity estimate (log intensity, higher = more binding, comparable within an allelic series); with NKX2-4 [2], 12.2 upbm affinity estimate (log intensity, higher = more binding, comparable within an allelic series); with NKX2-4 [3], 11.8 upbm affinity estimate (log intensity, higher = more binding, comparable within an allelic series); with NKX2-4 [4] it was 12.1 upbm affinity estimate (log intensity, higher = more binding, comparable within an allelic series).
With ATCCCTCC, the binding signal in the test with NKX2-4 [1] is 9.86 upbm affinity estimate (log intensity, higher = more binding, comparable within an allelic series); with NKX2-4 [2] it was 9.87 upbm affinity estimate (log intensity, higher = more binding, comparable within an allelic series); with NKX2-4 [3], 9.86 upbm affinity estimate (log intensity, higher = more binding, comparable within an allelic series); with NKX2-4 [4], 9.77 upbm affinity estimate (log intensity, higher = more binding, comparable within an allelic series).
On to CCGGTAAC, for which the binding signal was 9.94 upbm affinity estimate (log intensity, higher = more binding, comparable within an allelic series) in the test with NKX2-4 [1]; 9.84 upbm affinity estimate (log intensity, higher = more binding, comparable within an allelic series) with NKX2-4 [2]; 9.9 upbm affinity estimate (log intensity, higher = more binding, comparable within an allelic series) with NKX2-4 [3]; 9.93 upbm affinity estimate (log intensity, higher = more binding, comparable within an allelic series) with NKX2-4 [4].
Take CCGCCACG: the binding signal is 9.92 upbm affinity estimate (log intensity, higher = more binding, comparable within an allelic series) in the test with NKX2-4 [1]; 9.9 upbm affinity estimate (log intensity, higher = more binding, comparable within an allelic series) with NKX2-4 [2]; 9.94 upbm affinity estimate (log intensity, higher = more binding, comparable within an allelic series) in the test with NKX2-4 [3]; 9.94 upbm affinity estimate (log intensity, higher = more binding, comparable within an allelic series) with NKX2-4 [4].
Turning to AAAGTACT, the binding signal in the test with NKX2-4 [1] is 12.4 upbm affinity estimate (log intensity, higher = more binding, comparable within an allelic series); in the test with NKX2-4 [2], 12.8 upbm affinity estimate (log intensity, higher = more binding, comparable within an allelic series); in the test with NKX2-4 [3] it was 12.3 upbm affinity estimate (log intensity, higher = more binding, comparable within an allelic series); with NKX2-4 [4] it was 12.8 upbm affinity estimate (log intensity, higher = more binding, comparable within an allelic series).
Turning to ATCACACC, the binding signal is 9.96 upbm affinity estimate (log intensity, higher = more binding, comparable within an allelic series) with NKX2-4 [1]; 9.93 upbm affinity estimate (log intensity, higher = more binding, comparable within an allelic series) with NKX2-4 [2]; 9.81 upbm affinity estimate (log intensity, higher = more binding, comparable within an allelic series) with NKX2-4 [3]; 9.96 upbm affinity estimate (log intensity, higher = more binding, comparable within an allelic series) with NKX2-4 [4].
As for CGGCTGTA, the binding signal with NKX2-4 [1] was 9.81 upbm affinity estimate (log intensity, higher = more binding, comparable within an allelic series); with NKX2-4 [2], 9.8 upbm affinity estimate (log intensity, higher = more binding, comparable within an allelic series); in the test with NKX2-4 [3] it was 9.77 upbm affinity estimate (log intensity, higher = more binding, comparable within an allelic series); in the test with NKX2-4 [4], 9.94 upbm affinity estimate (log intensity, higher = more binding, comparable within an allelic series).
For GAAGAGTA, the binding signal was 11.9 upbm affinity estimate (log intensity, higher = more binding, comparable within an allelic series) in the test with NKX2-4 [1]; 12.2 upbm affinity estimate (log intensity, higher = more binding, comparable within an allelic series) with NKX2-4 [2]; 11.7 upbm affinity estimate (log intensity, higher = more binding, comparable within an allelic series) in the test with NKX2-4 [3]; 12.2 upbm affinity estimate (log intensity, higher = more binding, comparable within an allelic series) in the test with NKX2-4 [4].
In the case of GACACCGC, the binding signal with NKX2-4 [1] is 9.33 upbm affinity estimate (log intensity, higher = more binding, comparable within an allelic series); with NKX2-4 [2], 9.29 upbm affinity estimate (log intensity, higher = more binding, comparable within an allelic series); with NKX2-4 [3], 9.43 upbm affinity estimate (log intensity, higher = more binding, comparable within an allelic series); with NKX2-4 [4], 9.52 upbm affinity estimate (log intensity, higher = more binding, comparable within an allelic series).
Consider CACTCGAG, for which the binding signal with NKX2-4 [1] was 12.4 upbm affinity estimate (log intensity, higher = more binding, comparable within an allelic series); with NKX2-4 [2], 12.8 upbm affinity estimate (log intensity, higher = more binding, comparable within an allelic series); in the test with NKX2-4 [3], 12.4 upbm affinity estimate (log intensity, higher = more binding, comparable within an allelic series); with NKX2-4 [4] it was 13 upbm affinity estimate (log intensity, higher = more binding, comparable within an allelic series).
As for CCTGGAGC, the binding signal with NKX2-4 [1] was 9.98 upbm affinity estimate (log intensity, higher = more binding, comparable within an allelic series); in the test with NKX2-4 [2], 9.95 upbm affinity estimate (log intensity, higher = more binding, comparable within an allelic series); with NKX2-4 [3], 9.96 upbm affinity estimate (log intensity, higher = more binding, comparable within an allelic series); in the test with NKX2-4 [4], 9.94 upbm affinity estimate (log intensity, higher = more binding, comparable within an allelic series).
Consider CCCTGCAG, for which the binding signal with NKX2-4 [1] was 9.9 upbm affinity estimate (log intensity, higher = more binding, comparable within an allelic series); with NKX2-4 [2], 9.92 upbm affinity estimate (log intensity, higher = more binding, comparable within an allelic series); in the test with NKX2-4 [3], 9.89 upbm affinity estimate (log intensity, higher = more binding, comparable within an allelic series); with NKX2-4 [4] it was 9.93 upbm affinity estimate (log intensity, higher = more binding, comparable within an allelic series).
For TCCGGACA, the binding signal in the test with NKX2-4 [1] is 9.56 upbm affinity estimate (log intensity, higher = more binding, comparable within an allelic series); with NKX2-4 [2], 9.6 upbm affinity estimate (log intensity, higher = more binding, comparable within an allelic series); with NKX2-4 [3] it was 9.6 upbm affinity estimate (log intensity, higher = more binding, comparable within an allelic series); in the test with NKX2-4 [4] it was 9.66 upbm affinity estimate (log intensity, higher = more binding, comparable within an allelic series).
For the sequence GGTCGCCA, the binding signal with NKX2-4 [1] was 9.68 upbm affinity estimate (log intensity, higher = more binding, comparable within an allelic series); with NKX2-4 [2], 9.67 upbm affinity estimate (log intensity, higher = more binding, comparable within an allelic series); with NKX2-4 [3], 9.7 upbm affinity estimate (log intensity, higher = more binding, comparable within an allelic series); with NKX2-4 [4] it was 9.8 upbm affinity estimate (log intensity, higher = more binding, comparable within an allelic series).
